Compounds without any hit were thinned out: in the full panel of roughly 79,000, 15% have a hit. Values without a mark were called inactive. Activity calls are given as the source filed them. No stated cut-off is given here; in the data, active means growth inhibition above about 70%; inactive means the rest.
Experiment: NCI Yeast Anticancer Drug Screen. Data for the mgt1 strain (AID 153)
Settings: S. cerevisiae mgt1 mutant growth inhibition, active compounds read high
Method: Growth inhibition of yeast strains with defined genetic alterations is measured as a screen for potential anti-cancer activity. Selected strains with alterations in DNA damage repair or cell cycle control were exposed to compounds and growth inhibition was measured relative to vehicle treated controls. The strain used in this assay is mgt1

Compound | growth inhibition (at 1.2 µM) [%] | growth inhibition (at 3.7 µM) | growth inhibition (at 11.0 µM) | growth inhibition (at 33.0 µM) | growth inhibition (at 100.0 µM)
CC(C)(C)c1ccc2c(c1)C(=O)c1ccccc1C2=O | -3 | -9% | -7% | -7% | -4%
CC1(C)C(O)OC(O)C1(C)C (stereo not given) | -1 | -1% | 2% | 16% | 10%
CC(C)C(c1ccccc1)c1ccccc1 | 0 | 0% | -1% | -6% | 55%
CC1CN(/N=C\c2ccc([N+](=O)[O-])o2)C(=O)O1 (stereo not given) | -1 | -1% | -1% | -1% | 9%
O=[N+]([O-])c1cn[n+]([O-])c2ccccc12 | 10 | -5% | 33% | 99% (active) | 99% (active)
CNC(=O)OCc1c2ccncc2c(C)c2c1[nH]c1ccccc12 | 2 | 21% | 18% | 34% | 55%
C[n+]1c(/C=C/c2ccc(/C=N/NC(=O)c3ccc(C(=O)N/N=C/c4ccc(/C=C/c5cn6ccccc6[n+]5C)cc4)cc3)cc2)cn2ccccc21 | 42 | 99% (active) | 99% (active) | 97% (active) | 94% (active)
COc1ccc(C(=O)/C=C\c2ccc(Cl)c(Cl)c2)cc1 | 7 | -38% | -4% | 25% | 70% (active)

— PubChem BioAssay (NCI)
